The text below walks through data of PubChem BioAssay (NCI).

Holding throughout (test): NCI-60 one-dose screen, 48 h (100 = growth as untreated, 0 = no growth, -100 = all killed)
One test relates to HT29 colon. Conditions: 10 µM unless noted.
The subject of a further test is SNB-75 CNS. The settings on record: 10 µM unless noted.
The next test relates to SNB-19 CNS. Conditions: 10 µM unless noted.
The test system of another test is U251 CNS. Conditions: 10 µM unless noted.
A further test deals with PC-3 prostate. Conditions: 10 µM unless noted.
The next test has as its system SK-MEL-5 melanoma. Conditions: 10 µM unless noted.
For a further test, the system named is UACC-62 melanoma. Conditions: 10 µM unless noted.
The next test relates to LOX IMVI melanoma. The settings on record: 10 µM unless noted.
A further test deals with SK-MEL-28 melanoma. The settings on record: 10 µM.
The subject of the next test is SK-MEL-2 melanoma. The settings on record: 10 µM unless noted.
The test system of another test is SN12C renal. Conditions: 10 µM unless noted.
The test system of the next test is UO-31 renal. Conditions: 10 µM unless noted.
For the next test, the system named is TK-10 renal. Conditions: 10 µM unless noted.
The subject of another test is ACHN renal. Conditions: 10 µM unless noted.
The subject of the next test is CAKI-1 renal. Conditions: 10 µM unless noted.
A further test relates to A498 renal. The settings on record: 10 µM unless noted.
For a further test, the system named is CCRF-CEM leukemia. The settings on record: 10 µM unless noted.
Another test has as its system MOLT-4 leukemia. The settings on record: 10 µM unless noted.
For the next test, the system named is SR leukemia. The settings on record: 10 µM unless noted.

About 83,000 compounds went through this panel and 20% of them were active in at least one assay; those are over-represented in the sample as a whole.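 Assay: single dose, 48 h. Readout: percent growth (0 = no net growth; negative = cell death). Active: <10.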 Values without a mark were called inactive. Active and inactive are the calls of the source.

For the molecule `O=C(O)CCCN1C(=O)C2C3CCC(C3)C2C1=O` (configuration not stated), the growth is 100% with HT29 colon; 95.8% in the test on SNB-75 CNS; 104% in the test on SNB-19 CNS; 104% with U251 CNS; 106% in the test on PC-3 prostate; 101% in the test on SK-MEL-5 melanoma. For the same molecule, the growth in the test on UACC-62 melanoma is 97%; with LOX IMVI melanoma it was 103%; with SK-MEL-28 melanoma, 113%; in the test on SK-MEL-2 melanoma it was 101%; in the test with SN12C renal it was 103%; with UO-31 renal, 90.5%. The growth is 98.2% with TK-10 renal; 109% with ACHN renal; 97.2% with CAKI-1 renal; 105% with A498 renal; 108% in the test with CCRF-CEM leukemia; 104% in the test with MOLT-4 leukemia. In addition, in the test on SR leukemia, the growth was 112%.

Take `CC(=O)Nc1nc2c(s1)CCc1c-2cn(S(=O)(=O)c2ccccc2)c1-c1ccccc1`: the growth in the test on HT29 colon is 78.1%; in the test with SNB-75 CNS, 82.8%; in the test on SNB-19 CNS it was 93.6%; in the test on U251 CNS it was 62.4%; with PC-3 prostate, 40.9%; in the test with SK-MEL-5 melanoma it was 43.9%. In addition, the growth with UACC-62 melanoma is 58%; with LOX IMVI melanoma, 47.1%; in the test on SK-MEL-28 melanoma, 95.1%; in the test on SK-MEL-2 melanoma, 94.5%; in the test with SN12C renal it was 76.8%; in the test on UO-31 renal it was 41.2%. Also, the growth with TK-10 renal is 85.9%; with ACHN renal, 69.1%; with CAKI-1 renal, 56.9%; with A498 renal, 88.1%; in the test on CCRF-CEM leukemia, 43.1%; with MOLT-4 leukemia, 48.2%. Further, the growth with SR leukemia is 28.1%.

For the molecule `CCOc1cc2c(cc1OCC)C(c1cc(C)c(O)c(C)c1)NCC2` (configuration not stated), the growth in the test with HT29 colon was 98%; in the test on SNB-75 CNS, 95.3%; with SNB-19 CNS it was 101%; in the test with U251 CNS it was 94%; in the test with PC-3 prostate, 82%; in the test on SK-MEL-5 melanoma, 99.9%. Besides, the growth with UACC-62 melanoma was 91.3%; in the test on LOX IMVI melanoma, 99.6%; in the test with SK-MEL-28 melanoma, 107%; in the test on SK-MEL-2 melanoma, 98.3%; in the test on SN12C renal it was 95.7%; in the test with UO-31 renal, 73.4%. In addition, the growth in the test on TK-10 renal is 107%; in the test with ACHN renal, 94.2%; in the test with CAKI-1 renal, 85.2%; in the test on A498 renal, 88.1%; in the test with CCRF-CEM leukemia, 89.6%; in the test with MOLT-4 leukemia, 96.3%. The growth in the test on SR leukemia was 80.7%.

For `COc1cc(-c2c3c(c(Br)n2Cc2ccccc2)-c2nc(N)sc2CC3)cc(OC)c1OC`, the growth is 105% in the test on HT29 colon; 73.7% in the test on SNB-75 CNS; 88.2% with SNB-19 CNS; 85.3% in the test with U251 CNS; 78.6% in the test with PC-3 prostate; 87.1% with SK-MEL-5 melanoma. For the same molecule, the growth in the test on UACC-62 melanoma was 68.3%; in the test on LOX IMVI melanoma, 87.5%; in the test on SK-MEL-28 melanoma it was 87.3%; in the test on SK-MEL-2 melanoma, 101%; in the test with SN12C renal, 85.7%; in the test on UO-31 renal it was 70.6%. Besides, the growth in the test with TK-10 renal was 119%; with ACHN renal it was 88.3%; in the test on CAKI-1 renal, 97.4%; with A498 renal, 80.5%; in the test with CCRF-CEM leukemia, 44.4%; in the test with MOLT-4 leukemia it was 50.6%. Besides, the growth with SR leukemia is 40.2%.

With `CCOC(=O)c1cc2c(n1Cc1cc(OC)c(OC)c(OC)c1)-c1oncc1CCC2`, the growth is 4.59% (active) with HT29 colon; 20.2% in the test with SNB-75 CNS; 72.1% in the test with SNB-19 CNS; 25.3% in the test on U251 CNS; 37% in the test on PC-3 prostate; 8.95% (active) in the test with SK-MEL-5 melanoma. Also, the growth with UACC-62 melanoma is 25.5%; in the test with LOX IMVI melanoma it was 27%; with SK-MEL-28 melanoma, 41.1%; in the test with SK-MEL-2 melanoma it was 54%; with SN12C renal, 32.1%; in the test with UO-31 renal it was 38.3%. For the same molecule, the growth is 85.2% in the test on TK-10 renal; 33.8% in the test with ACHN renal; 43.7% with CAKI-1 renal; -22.9% (active) in the test with A498 renal; 5.78% (active) in the test on CCRF-CEM leukemia; 7.85% (active) in the test with MOLT-4 leukemia. Also, the growth in the test with SR leukemia was 2.12% (active).

For the molecule `Oc1c(C(Nc2ccccn2)c2cccc(Oc3ccccc3)c2)ccc2cccnc12` (configuration not stated), the growth in the test with HT29 colon was -93.5% (active); in the test on SNB-75 CNS, -99.1% (active); in the test on SNB-19 CNS, -80.7% (active); in the test with U251 CNS it was -89.2% (active); with PC-3 prostate it was -90.3% (active); with SK-MEL-5 melanoma it was -68.1% (active). For the same molecule, the growth was -86.6% (active) in the test on UACC-62 melanoma; -86.5% (active) in the test with LOX IMVI melanoma; -97.2% (active) in the test on SK-MEL-28 melanoma; -82.9% (active) in the test with SK-MEL-2 melanoma; -89.4% (active) in the test with SN12C renal; -90.4% (active) in the test with UO-31 renal. The growth in the test on TK-10 renal is -90.9% (active); in the test on ACHN renal it was -88.8% (active); with CAKI-1 renal, -90.3% (active); in the test with A498 renal it was -61% (active); in the test with CCRF-CEM leukemia, -59% (active); with MOLT-4 leukemia, -70.1% (active). Further, the growth in the test on SR leukemia was -49.7% (active).

Turning to `O=C(Nc1ccc(-c2nc3ccc(NC(=O)c4ccc(Cl)cc4)cc3[nH]2)cc1)c1ccc(Cl)cc1`, the growth in the test on HT29 colon is -58.1% (active); with SNB-75 CNS, -31.6% (active); in the test with SNB-19 CNS, 35.2%; in the test with U251 CNS, 2.01% (active); with PC-3 prostate, 38.3%; in the test on SK-MEL-5 melanoma it was 9.75% (active). In addition, the growth with UACC-62 melanoma is 0.642% (active); in the test on LOX IMVI melanoma, -49.6% (active); in the test with SK-MEL-28 melanoma, 7.47% (active); in the test with SK-MEL-2 melanoma, -33.9% (active); in the test with SN12C renal, 24.5%; with UO-31 renal, -5.85% (active). Also, the growth was -27.9% (active) in the test on TK-10 renal; 9.32% (active) in the test with ACHN renal; 27.2% in the test on CAKI-1 renal; 58.7% in the test on A498 renal; 1.27% (active) with CCRF-CEM leukemia; 3.96% (active) in the test on MOLT-4 leukemia. Moreover, in the test on SR leukemia, the growth is -24.9% (active).

As to `CCOc1cc(Cl)c(C(C)NC(=O)c2cccc(OC)c2)cc1OCC` (configuration not stated), the growth in the test with HT29 colon was -39.4% (active); in the test with SNB-75 CNS it was 7.33% (active); in the test with SNB-19 CNS it was 84.2%; in the test on U251 CNS it was 22.5%; with PC-3 prostate, 6.15% (active); in the test on SK-MEL-5 melanoma, -96.8% (active). The growth in the test with UACC-62 melanoma is -76% (active); in the test with LOX IMVI melanoma, -68.9% (active); in the test on SK-MEL-28 melanoma, -44.6% (active); with SK-MEL-2 melanoma, 34.9%; with SN12C renal it was -23.3% (active); in the test on UO-31 renal it was -92.5% (active). Moreover, the growth is -62.4% (active) with TK-10 renal; -73.3% (active) in the test with ACHN renal; -39.1% (active) with CAKI-1 renal; 26.2% with A498 renal; -24.5% (active) in the test with CCRF-CEM leukemia; -10.2% (active) in the test on MOLT-4 leukemia. In the test on SR leukemia, the growth was -19.1% (active).
